The antibiotic and cytotoxicity screens of Wong et al. (2023)
In all, about 39,000 compounds went through this assay and about 3,300 (8.5%) were called active. This excerpt belongs to a sample that is enriched for actives.

The molecules below were run on HepG2 (assay: cytotoxicity call (relative viability < 0.9)). Conditions: 10 µM.

Compound | cytotoxicity call
C[C@H]1CN([C@@H](C)CO)C(=O)c2cccc(NS(=O)(=O)c3ccc(F)cc3)c2O[C@@H]1CN(C)Cc1ccc(Cl)c(Cl)c1 | inactive
CN(C)CCCNC(=O)[C@@]1(Cc2ccccc2I)c2ccccc2C(=O)N(C2CCCCC2)[C@H]1c1ccc(CO)cc1 | active
CN1C(=O)c2cc(NC(=O)C3CCOCC3)ccc2OC[C@H]2O[C@H](CC(=O)NCCc3ccncc3)CC[C@H]21 | inactive
CCCC(=O)Nc1ccc(-c2nc3cc(C(C)C)ccc3o2)cc1 | inactive
C[C@@H]1CN([C@H](C)CO)C(=O)c2cc(NC(=O)Nc3ccc(F)cc3)ccc2O[C@@H](C)CCCCO[C@H]1CN(C)Cc1ccc2c(c1)OCO2 | active
Cc1noc(C)c1NC(=O)N(C)C[C@H]1Oc2ccc(NS(C)(=O)=O)cc2C(=O)N([C@H](C)CO)C[C@H]1C | inactive
C[C@@H]1CN([C@@H](C)CO)C(=O)Cc2cc(NC(=O)CCN3CCOCC3)ccc2O[C@H]1CN(C)C(=O)Nc1ccc2c(c1)OCO2 | inactive
COc1ccc(NC(=O)Nc2ccc3c(c2)C(=O)N([C@H](C)CO)C[C@@H](C)[C@H](CN(C)CC2CCCCC2)O3)cc1 | inactive
COCC(=O)Nc1ccc2c(c1)C(=O)N(C)C[C@H](OC)[C@H](C)CN(Cc1cccc(F)c1)[C@@H](C)CO2 | inactive
CC(C)[C@H]1CC[C@@H](C)C[C@@H]1NC(=O)c1cccc2ccccc12 | inactive
Cc1noc(C)c1NC(=O)N(C)C[C@H]1OCCCC[C@@H](C)Oc2ccc(NS(=O)(=O)c3ccccc3)cc2C(=O)N([C@@H](C)CO)C[C@@H]1C | inactive
COc1ccc(NC(=O)N(C)C[C@H]2Oc3c(NS(=O)(=O)c4c(C)noc4C)cccc3C(=O)N([C@@H](C)CO)C[C@H]2C)cc1 | inactive
COc1ccc2c3c([nH]c2c1)[C@@H](CO)N(CC1CCCC1)C[C@]13CCN(CC1)C(=O)Nc1cccc(c1)F | inactive
Cc1ccc(S(=O)(=O)N(C)C[C@@H]2OCCCC[C@H](C)Oc3ccc(NC(=O)Nc4cccc5ccccc45)cc3C(=O)N([C@H](C)CO)C[C@@H]2C)cc1 | inactive
C[C@@H]1CCCCO[C@@H](CN(C)Cc2ccccc2)[C@@H](C)CN([C@H](C)CO)C(=O)c2cc(NC(=O)Nc3ccc(F)cc3)ccc2O1 | inactive
C[C@H](CO)N1C[C@H](C)[C@@H](CN(C)C(=O)Nc2cccc3ccccc23)Oc2c(NS(=O)(=O)c3ccc(F)cc3)cccc2C1=O | inactive
C[C@H]1CN([C@@H](C)CO)C(=O)Cc2cc(NC(=O)NC3CCCCC3)ccc2O[C@H]1CN(C)Cc1ccc(-c2ccccc2)cc1 | inactive
Nc1cc([N+](=O)[O-])ccc1C(=O)O | inactive
CC1(C)CCC(c2ccc(Cl)cc2)=C(CN2CCN(c3ccc(C(=O)NS(=O)(=O)c4ccc(N[C@H](CCN5CCOCC5)CSc5ccccc5)c(S(=O)(=O)C(F)(F)F)c4)cc3)CC2)C1 | active
CC(C)CC#Cc1ccc2c(c1)O[C@@H](CN(C)CC1CCOCC1)[C@H](C)CN([C@@H](C)CO)S2(=O)=O | active
C[C@H](CO)N1C[C@H](C)[C@@H](CN(C)S(C)(=O)=O)Oc2ccc(NC(=O)NC3CCCCC3)cc2CC1=O | inactive
CCCNC(=O)Nc1ccc2c(c1)OC[C@H](C)N(Cc1ccc(-c3ccccn3)cc1)C[C@@H](C)[C@@H](OC)CN(C)C2=O | inactive
O=C(N[C@@H]1CC[C@H](CCNS(=O)(=O)c2ccc(F)cc2)O[C@@H]1CO)C1CC1 | inactive
COc1ccc([Si](C)(C)[C@@H]2[C@@H](CC(=O)N3Cc4ccccc4C[C@H]3CO)O[C@]3(C(=O)N(Cc4ccc(N5C(=O)c6cccc7cccc5c67)cc4)c4ccccc43)[C@H]2C)cc1 | inactive
C[C@H](CO)N1C[C@H](C)[C@@H](CN(C)Cc2ccc(Cl)c(Cl)c2)OCCCC[C@H](C)Oc2ccc(NC(=O)C3CCCCC3)cc2C1=O | inactive
C[C@H]1CN([C@@H](C)CO)C(=O)c2cccc(NC(=O)Nc3ccc(C(F)(F)F)cc3)c2O[C@H]1CN(C)S(=O)(=O)c1ccc(Cl)cc1 | active
